Reference: PMC4336329 (PLoS ONE, 2015)
Among all 310,000 compounds or so, about 14,000 (4.5%) showed an effect of 50% or more. Effects have a minus sign here. The list comes from a sample in which strong results are over-represented; it also holds similar structures and randomly drawn compounds.

The molecules below were run against human ether-à-go-go-related gene (hERG) potassium channel (human, UniProt Q12809) (assay: primary screen, population patch clamp on CHO cells stably expressing hERG; higher = less effect of the substance).
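Also: peak tail current of the secondary pulse compared with the same well before compound.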

Sequence of human ether-à-go-go-related gene (hERG) potassium channel (Q12809 whole entry, looked up): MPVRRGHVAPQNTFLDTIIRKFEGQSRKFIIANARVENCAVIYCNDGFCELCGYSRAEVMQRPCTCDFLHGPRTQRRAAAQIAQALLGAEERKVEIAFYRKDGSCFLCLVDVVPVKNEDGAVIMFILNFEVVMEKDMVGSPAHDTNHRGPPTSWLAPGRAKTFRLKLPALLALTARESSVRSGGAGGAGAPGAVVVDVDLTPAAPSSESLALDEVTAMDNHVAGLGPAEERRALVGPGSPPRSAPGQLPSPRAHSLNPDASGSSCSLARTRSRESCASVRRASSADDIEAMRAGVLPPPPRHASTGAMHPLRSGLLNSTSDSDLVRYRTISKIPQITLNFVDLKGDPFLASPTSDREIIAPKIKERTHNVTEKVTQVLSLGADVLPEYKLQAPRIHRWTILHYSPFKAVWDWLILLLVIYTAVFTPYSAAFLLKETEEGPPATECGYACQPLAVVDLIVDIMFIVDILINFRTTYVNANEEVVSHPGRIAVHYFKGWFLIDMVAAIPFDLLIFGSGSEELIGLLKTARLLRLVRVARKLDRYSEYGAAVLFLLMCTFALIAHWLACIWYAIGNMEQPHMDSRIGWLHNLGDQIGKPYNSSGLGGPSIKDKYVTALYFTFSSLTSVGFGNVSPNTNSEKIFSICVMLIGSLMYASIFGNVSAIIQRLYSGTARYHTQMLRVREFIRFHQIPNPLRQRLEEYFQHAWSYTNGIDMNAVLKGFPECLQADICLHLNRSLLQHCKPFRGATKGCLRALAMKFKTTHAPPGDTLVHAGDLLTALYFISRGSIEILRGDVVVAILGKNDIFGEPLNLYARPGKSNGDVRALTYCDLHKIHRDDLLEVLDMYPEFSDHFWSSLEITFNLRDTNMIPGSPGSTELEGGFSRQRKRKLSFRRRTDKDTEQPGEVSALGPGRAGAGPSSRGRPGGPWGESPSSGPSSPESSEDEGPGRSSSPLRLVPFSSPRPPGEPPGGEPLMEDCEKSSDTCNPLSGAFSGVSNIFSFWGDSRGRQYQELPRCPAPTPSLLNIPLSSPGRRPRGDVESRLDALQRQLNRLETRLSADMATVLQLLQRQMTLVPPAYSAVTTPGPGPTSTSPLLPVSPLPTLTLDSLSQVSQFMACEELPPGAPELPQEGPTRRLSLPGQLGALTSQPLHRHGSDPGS

Compound	hERG current change (%, negative = inhibition) at 10uM
COc1cccc2c3c(c(C)nc12)CC(C)O3 (centres unmarked)	-21.9%
O=C(O)CC1SC(=O)N(Cc2ccccc2)C1=O (centres unmarked)	21%
CCC(=O)Nc1ccc(N2CCN(C(=O)c3cccs3)CC2)cc1	-7.15%
CC(O)CNC(=O)C1CCN(Cc2ccc(OCc3ccccc3)cc2)CC1.O=C(O)C(=O)O (centres unmarked)	-33.2%
COc1ccc(OC)c(NC(=S)N2CCN(C/C=C/c3ccccc3)CC2)c1	-33%
COc1ccccc1/C=C(/NC(=O)c1ccccc1)C(=O)NCCN1CCOCC1	15.5%
Cc1ccnc(NC(=O)CN(C)S(=O)(=O)c2cccc3nsnc23)c1	7.8%
COc1cc2cc(CN(Cc3cccnc3)C(=O)Nc3ccccc3)c(=O)[nH]c2cc1OC	-21.8%
CCOC(=O)N1CCN(S(=O)(=O)c2ccc(C(=O)N(CCCN(C)C)c3nc4c(F)cc(F)cc4s3)cc2)CC1.Cl	-51.3%
Cn1c(C(=O)N[C@@H](Cc2ccccc2)C(=O)NCCC(=O)O)cc2cc(Cl)ccc21	0.651%
O=C(/C=C/c1ccccc1)Nc1nnc(SCC(=O)c2ccc3ccccc3c2)s1	4.75%
O=C(NCc1ccccc1Cl)C1CCN(S(=O)(=O)c2cccs2)CC1	-63.4%
CCOC(=O)CNc1c(-c2ccc(O)cc2)nc2ccc(Cl)cn12.Cl	-39.7%
COc1ccc(OCCN2CCN(C(=O)c3ccc(OC)cc3)CC2)cc1	-87.2%
CCCCc1nc(NCCO)c(C#N)c2c1CCCC2	-15.7%
Cc1c(/C=N/NC(=O)c2ccc(Br)o2)cnn1C	21%
Cc1cc(-n2c(SCC(=O)NCCC3=CCCCC3)nc3n[nH]c(C)c3c2=N)ccc1Cl	4.5%
COc1ccc([N+](=O)[O-])cc1Nc1c2ccccc2nc2ccccc12	9.54%
CC(O)CNC(=O)c1ccc(-c2nn(C)c(=O)c3ccccc23)cc1 (centres unmarked)	-0.479%
Cc1cc(=O)oc2cc(OCC(=O)N3CCN(C(=O)c4ccco4)CC3)ccc12.Cl	-32.6%
CCN(C(=O)c1cc2c(=O)n3ccccc3nc2n1C)C1CCCCC1	6.65%
NC(=O)c1ccc[n+](CC(=O)c2ccc(NC(=O)c3ccccc3)cc2)c1.[Br-]	27.1%
COc1cccc(-c2cc(C(=O)NC3CC3)c3ccccc3n2)c1	-51.2%
Cc1ccc(C(=O)N(Cc2nnc(-c3ccc(Cl)cc3)o2)C2CC2)o1	-32.6%
Cc1ccc2nc(Nc3ncc4c(n3)CC(C)(C)CC4=O)nc(C)c2c1	15.3%
O=C(CSc1ccc2nnc(-c3ccccn3)n2n1)Nc1ccc2c(c1)OCCO2	-40.6%
